Calls of active or inactive are those of the source. Rule for the calls: active = hit-call score of the fitted dose curve at least 0.9, where 1 is the maximum; inactive = score below 0.9.
These compounds were tested on Glutamate-cysteine ligase regulatory (GCLM), GCLM (gene 2730) (assay: LTEA_HepaRG_GCLM: Life Technologies and Expression Analysis (LTEA) Assay for Glutamate-cysteine ligase regulatory (GCLM) using HepaRG (AID 2283500)). Conditions: mRNA level, 48 h; actives raise or lower the signal.
Procedure: LTEA_HepaRG is a cell based, multiplexed-readout assay that uses HepaRG, a human liver cell line, with measurements taken at 48 hours after chemical dosing on a 96-well plate.LTEA_HepaRG_GCLM is one of 102 assay component(s) measured in the LTEA HepaRG cell culture assay. It is a marker of Cell proliferation, survival, death.Data from the assay component LTEA_HepaRG_GCLM was analyzed into 1 endpoint. This assay endpoint, LTEA_HepaRG_GCLM, was analyzed with bidirectional fitting relative to DMSO as the negative control and baseline of activity. Using a type of inducible reporter, measures of mRNA induction for gain or loss-of-signal activity can be used to understand regulation of transcription factor activity. To generalize the intended target to other relatable targets, this assay endpoint is annotated to the ligase intended target family, where the subfamily is C-N ligase.
A total of 1060 chemcials from the ToxCast library were tested in eight-point concentration-response experiments. Cell culture and cytotoxicity assays were conducted at Thermo Fisher Scientific's Custom Services facility (Madison, WI). A single lot of human HepaRG cells (Thermo Fisher Scientific, Frederick, MD) was used for the cell culture experiments. 96-well format collagen type I coated plates of human HepaRG cells were prepared using established methods. Briefly, cryopreserved HepaRG cells were thawed, plated at a density of approximately 100,000 cells/well in HepaRG Thaw, Plate, and General Purpose media (HPRG770, Thermo Fisher Scientific), and incubated for 48 hours. 0.5% DMSO was selected as vehicle control to balance the requisite need of DMSO in HepaRG cultures to maintain differentiation (for example, baseline metabolism, proportions of hepatocytes vs. cholangiocytes), while enabling further hepatic receptor pathway activation (for example, PXR and CAR) in response to chemical exposure. 48 hours after plating, the culture medium was replaced with HepaRG Serum-Free Incudtion Media. Cells were exposed to each test chemical in duplicate and maintained in CO2 incubators for another 48 hours. Chemical plates were thawed to room temperature and 200x concentrations of treatment groups were prepared. 8-point conentration-reponse curves were made with the highest exposure at 100 uM, followed by half-log dilutions, all in 0.5% DMSO. Each test plate contained variouse controls, induction positive controls (1mM phenobarbital), cytotoxicity positive controls ([…] aflatoxin B1), vehicle controls (0.5% DMSO), and total lysis controls (0.5% DMSO). Cell morphology images were taken using an Essen IncuCyte FLR automated microscope, with six 96-well plates imaged in about 24 minutes. Images were captured and exported and JPEG files. Spent culture media was transfered to black-well plates for the LDH assay, and remaining media was sorted at -80 C for later use. Cells were treated with RLT buffer and frozen until shipped for gene expression analysis. Total RNA was isolated from the cell suspension in 75 uL of Buffer RLT (Qiagen, Germantown, MD 20874) by Quintiles/Expression Analysis (Durham, NC) using a custom isolation procedure. Total RNA from each plate well was transferred to a preamplification plate. Fluidigm's 96.96 Dynamic ArrayTM (Fluidigm, Amsterdam, the Netherlands) technology was used for gene expression analyses by quantitative reverse transcription polymerase chain reaction (qRT-PCR, performed by Quintiles/Expression Analysis, Durham, NC)89. Standard TaqManTM Assays (Applied Biosystems/ThermoFisher Scientific, Foster City, CA) were used to assess the expression of 93 genes selected based on their selectivity and sensitivity to important hepatic receptors known to be modulated by environmental chemicals; importance in human hepatocyte functionality; and hepatotoxicity. […]
With `O=C(O)c1cc(N=Nc2ccc(S(=O)(=O)Nc3ccccn3)cc2)ccc1O` the outcome was “inactive”.
With `CC[C@H]1CC[C@H](NCc2cc3c(cc2OC)[C@H]2C[C@H]2C(=O)N3C)[C@H](c2ccccc2)N1` the outcome was “inactive”.
For `C[C@](N)(Cc1ccc(O)c(O)c1)C(=O)O`, the outcome was “inactive”.
In the case of `O=C(O)CCN(C1(C(=O)NO)CCCC1)S(=O)(=O)c1ccc(Oc2ccc(F)cc2)cc1`, the outcome is reported as “inactive”.
For `CCCCCCc1ccc(O)cc1O`, the outcome was “inactive”.
For `C1=CCCC=CCCC=CCC1`, the outcome was “inactive”.
`CCOC(=O)CC(CC(=O)OCC)(OC(C)=O)C(=O)OCC` was tested, and the outcome was “inactive”.
`CCCCCCCCCCCCCCCO` was tested, and the outcome was “inactive”.
In the case of `CC(C)(O)c1coc(S(=O)(=O)NC(=O)Nc2c3c(cc4c2CCC4)CCC3)c1`, the outcome is reported as “inactive”.
`Cc1ccc(C)c(O)c1` was tested, and the outcome was “inactive”.
With `Cn1c(=O)cc(Oc2ccc(F)cc2F)c2cnc(NCC(C)(C)O)nc21` the outcome was “inactive”.
For `NC(=O)NO`, the outcome was “inactive”.
With `CC(C)=CCC/C(C)=C/CO` the outcome was “inactive”.
In the case of `CC(C)c1cccc(C(C)C)c1N1C(=O)c2ccc(O)cc2C1=O`, the outcome is reported as “inactive”.
In the case of `CC(C)CCCCCCCOC(=O)CCCCC(=O)OCCCCCCCC(C)C`, the outcome is reported as “inactive”.
`O=C(NS(=O)(=O)/C=C/c1ccccc1)c1ccc(F)cc1Cl` was tested, and the outcome was “inactive”.
`CCOc1cccc(-n2cc(C(=O)N3CCN(c4cc(C(=O)O)c5ccccc5c4)CC3)nc2-c2ccc(C)cc2)c1` was tested, and the AC50 was 11.5 µM (active).
For `CCc1cc(SCc2sc(-c3ccc(C(F)(F)F)cc3)nc2CN2CCN(c3ccc(OC)cc3)CC2)ccc1OCC(=O)O`, the AC50 was 26.5 µM (active).
For `CCCCC(CC)COC(=O)CCCCCCCCC(=O)OCC(CC)CCCC` (stereo not given), the outcome was “inactive”.
In the case of `O=C(O)CC(O)C(=O)O` (stereo not given), the outcome is reported as “inactive”.
With `O=C(O)c1cccc(Oc2ccccc2)c1` the outcome was “inactive”.
In the case of `Oc1ccc2c(c1)-c1ccccc1C2`, the outcome is reported as “inactive”.
`CN(C)c1ccc(N=NS(=O)(=O)O)cc1` was tested, and the AC50 was 50 µM (active).
In the case of `CCCCC(CC)COC(=O)c1ccc(C(=O)OCC(CC)CCCC)cc1` (stereo not given), the outcome is reported as “inactive”.
`CCOC(=O)c1ccc(C2CCC(NC[C@H](O)COc3ccc(O)c(NS(C)(=O)=O)c3)CC2)cc1` (stereo not given in full) was tested, and the outcome was “inactive”.
With `C=CCCCCCCCCC(=O)O` the outcome was “inactive”.
With `CNS(=O)(=O)c1cc(C(=O)N2CCC(CCN3C4CCC3CC(n3c(C)nc5ccccc53)C4)(c3cccc(F)c3)CC2)c(Cl)cc1F` (stereo not given) the outcome was “inactive”.
In the case of `CCN(C(=O)c1cc(C)cc(OC[C@H](C)Nc2ccncc2)c1)C(C)C`, the outcome is reported as “inactive”.
In the case of `COc1ccc(/C=C/S(=O)(=O)NC(=O)c2ccc(C)cc2Cl)cc1`, the outcome is reported as “inactive”.
With `CC(C)=CCC/C(C)=C\CO` the outcome was “inactive”.
For `CC(=O)c1ccc2c(c1)[C@H](NC(=O)c1ccc(F)cc1)[C@@H](O)C(C)(C)O2`, the outcome was “inactive”.
For `Cn1c(=O)c2c(ncn2C)n(C)c1=O`, the outcome was “inactive”.
With `COc1cccc(-c2ccc(/C=C\CN3CCCCCC3)cc2Cl)c1` the AC50 was 68.7 µM (active).
With `O=C(CCCCCCCCc1cccnc1)N1CCC(C=C(c2ccccc2)c2ccccc2)CC1` the AC50 was 12.8 µM (active).
In the case of `O=c1[nH]c2ccc(S(=O)CCN3CCC(Cc4ccc(F)cc4)CC3)cc2o1` (stereo not given), the AC50 is reported as 50 µM (active).
In the case of `CCOCCO`, the outcome is reported as “inactive”.
`Cc1c(-c2cccnc2)c2ccccc2n1CCCCC(=O)O` was tested, and the outcome was “inactive”.
With `COCCOc1cc2cc(C(=O)NC3CCN(C(C)C)CC3)n(CC(=O)Nc3ccc(Cl)cn3)c2cn1` the outcome was “inactive”.
For `CCn1nc(Cc2ccccc2)cc1C1CCN(C[C@H]2C[C@H](N(C)[C@@H](C(=O)O)C(C)C)C[C@@H]2c2cccc(F)c2)CC1`, the outcome was “inactive”.
For `CC[C@H](C)C(=O)O[C@H]1C[C@@H](C)C=C2C=C[C@H](C)[C@H](CC[C@@H]3C[C@@H](O)CC(=O)O3)[C@H]21`, the outcome was “inactive”.

Source: PubChem BioAssay (EPA / NIEHS)
